# Sfp PPTase inh = qHTS Assay for Inhibitors of Bacillus subtilis Sfp phosphopantetheinyl transferase (PPTase); 4'-phosphopantetheinyl transferase ffp (Bacillus subtilis), Q9F4F7; Biochemical Sfp PPTase activity, qHTS; Potency, µM, inactives show largest response in the series, negative = inhibition, hits mostly inhibitors; 310,000 tested, 3.5% active; AID 1490, 2009;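 note: the enzyme is Sfp with the accession as filed and its product quenches rhodamine fluorescence; potency is the fitted concentration of half-maximal effect; 0% = enzyme reaction without inhibitor and -100% = no enzyme wells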
#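 After 15 min at room temperature with compound, 15 nM Sfp received 5 uM rhodamine-CoA plus 12.5 uM BHQ-2-ybbR (50 mM Hepes pH 7.6, 10 mM MgCl2). Rate came from the fluorescence difference over 30 min, ex 525/em 598 nm.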
# rTrxR1 inhibitor = qHTS Assay for Inhibitors of Mammalian Selenoprotein Thioredoxin Reductase 1 (TrxR1): qHTS; AID 588453, 2011; recombinant rTrxR1, NADPH fluorescence consumption, selenite substrate; 390,000 tested, 1% active; Thioredoxin reductase 1, cytoplasmic (Rattus norvegicus), O89049; Potency, µM (doses to about 114 µM), for the others: at the top dose activity change, negative = inhibition, most hits filed as inhibitors; note: potency is the fitted concentration of half-maximal effect; % is set by controls: 0 for no effect and ±100 for the full control effect; nearly all actives have a fitted effect of over 65% in size
#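 Rat TrxR1 (90 nM in the dispensed reagent) was pre-reduced with 400 uM NADPH for 5 min at room temperature, then incubated with compound for 15 min. After 400 uM selenite was added, NADPH fluorescence (Ex 340/Em 450 nm) was followed for 8 min.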
# PLK1 PBD block = qHTS for Inhibitors of PLK1-PDB (polo-like kinase 1 - polo-box domain): Primary Screen | 360,000 tested, 2.8% active | Potency, µM, for the others: max response, negative = inhibition, actives largely listed as inhibitors | Plk1 PBD binding of FITC phosphopeptide, fluorescence polarization; note: potency is the fitted concentration of half-maximal effect; series mostly up to about 57 µM; % is set by controls: 0 for no effect and ±100 for the full control effect; nearly all actives have a fitted effect of over 65% in size
# mIDH1 inhibitor = qHTS for Inhibitors of mutant isocitrate dehydrogenase 1 (IDH1): qHTS | IDH1-R132H enzyme, NADPH consumption, diaphorase/resazurin fluorescence | Potency, µM (series often up to 76.6 µM), for inactives: at the top dose activity change, negative = inhibition, actives largely listed as inhibitors | 390,000 tested, 0.093% active | AID 602179, 2012; note: potency is the fitted concentration of half-maximal effect; % is set by controls: 0 for no effect and ±100 for the full control effect; nearly all actives have a fitted effect of over 65% in size
# Target sequence (O75874 whole entry R132H, stated change not applied): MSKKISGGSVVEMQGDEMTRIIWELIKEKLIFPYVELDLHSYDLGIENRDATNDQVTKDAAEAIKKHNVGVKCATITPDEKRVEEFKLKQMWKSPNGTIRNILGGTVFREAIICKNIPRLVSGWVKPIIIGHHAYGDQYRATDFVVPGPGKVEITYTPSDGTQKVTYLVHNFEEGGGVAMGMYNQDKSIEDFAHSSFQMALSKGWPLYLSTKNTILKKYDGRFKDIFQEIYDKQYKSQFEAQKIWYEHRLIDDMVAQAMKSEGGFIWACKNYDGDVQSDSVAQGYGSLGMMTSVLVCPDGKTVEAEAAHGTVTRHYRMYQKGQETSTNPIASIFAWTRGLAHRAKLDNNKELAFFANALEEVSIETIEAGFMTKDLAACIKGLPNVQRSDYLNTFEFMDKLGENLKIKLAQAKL
#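 IDH1-R132H (0.5 ug/mL) preincubated 30 min with compound, then NADPH (0.016 mM) and alpha-KG (2 mM) added; 80 min at RT, pH 7.5. Remaining NADPH coupled via diaphorase/resazurin to fluorescence (540/590 nm); concentration-response curves normalized to no-enzyme control.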
# VDR inh = Inhibitors of the vitamin D receptor (VDR): qHTS; Vitamin D3 receptor (Homo sapiens), P11473; 400,000 tested, 0.93% active; Potency, µM, for the others: max response, negative = inhibition, actives largely listed as inhibitors; VDR-SRC2-3 peptide fluorescence polarization, 2 h; note: potency is the fitted concentration of half-maximal effect; % is set by controls: 0 for no effect and ±100 for the full control effect
#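 After 23 nl compound addition and a short centrifugation, plates sat for 2 hours at ambient temperature; polarization of fluorescence then indicated loss of VDR binding to peptide SRC2-3.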
# TrxR1 substrate = qHTS Assay for Substrates of Mammalian Selenoprotein Thioredoxin Reductase 1 (TrxR1): qHTS. 390,000 tested, 0.01% active. Potency, µM (series often up to 114 µM), for the others: top-dose activity change, negative = substrate turnover. Thioredoxin reductase 1, cytoplasmic (Rattus norvegicus), O89049. purified TrxR1 substrate turnover, NADPH consumption readout; note: potency is the fitted concentration of half-maximal effect; % is set by controls: 0 for no effect and ±100 for the full control effect; nearly all actives have a fitted effect of over 50% in size
#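 Rat TrxR1, dispensed at 90 nM, was prereduced with 400 uM NADPH (final) for 5 min at ~22 deg C, then incubated with compound 15 min before 400 uM selenite. A first-read NADPH fluorescence drop versus no-compound background flagged substrates.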
# USP1 UbRho = Inhibitors of USP1/UAF1: Hit Validation in Primary Assay. AID 540327, 2011. shares compounds with VDR inh. Potency, µM (doses to about 114 µM), for the others: at the highest dose activity change, negative = inhibition, actives largely listed as inhibitors. 50 tested, 50% active. Ub-Rhodamine cleavage, fluorescence kinetic read
# VDR inh confirm = qHTS for Inhibitors of the vitamin D receptor (VDR): Hit Validation in Primary Screen. shares compounds with VDR inh. 840 tested, 89% active. Potency, µM, actives largely listed as inhibitors. VDR-coactivator inhibition assay, qHTS confirmation; note: potency is the fitted concentration of half-maximal effect
# VDR FP fluor = qHTS for Inhibitors of the vitamin D receptor (VDR): Hit Validation using a Fluorescein Assay; shares compounds with VDR inh; VDR-coactivator binding, fluorescein fluorescence polarization; Potency, µM (top dose mostly 57.1 µM), inactives show at the highest dose activity change, negative = inhibition, hits mostly inhibitors; 840 tested, 48% active; AID 602200, 2012; note: potency is the fitted concentration of half-maximal effect
# VDR bla = qHTS for Inhibitors of the vitamin D receptor (VDR): Hit Validation using a Beta-Lactamase Assay; AID 602202, 2012; Potency, µM (highest dose often 46.1 µM), inactives show at the highest dose activity change, negative = inhibition, hits mostly inhibitors; shares compounds with VDR inh; 840 tested, 23% active; VDR beta-lactamase reporter cells, FRET ratio; cells co-treated with VDR agonist LG190178; note: potency is the fitted concentration of half-maximal effect; % is set by controls: 0 for no effect and ±100 for the full control effect
# VDR cytotox = qHTS for Inhibitors of the vitamin D receptor (VDR): Hit Validation using a Cytotoxicity Assay; Potency, µM (highest dose often 48.3 µM), without a hit: at the highest dose activity change, negative = cytotoxicity, hits mostly cytotoxic; shares compounds with VDR inh; cytotoxicity counter-screen, cell viability, qHTS; AID 602204, 2012; 840 tested, 18% active;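 note: potency is the fitted concentration of half-maximal effect; plate controls were DMSO for no effect and high-concentration cycloheximide for full effect; nearly all actives have a fitted effect of over 75% in size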
# The depositor's hits bear a star; ? = inconclusive; nt = no result given; [ ] = remark or other dose. Shown are actives, neighbours in structure and some others; about 5.2% of the full set was active somewhere. Calls come from the whole dose curve; as a rule, active = well fitted curve in the direction sought with a large enough effect; inconclusive = small, poorly fitted or top-dose-only effect, or another doubt; inactive = no such curve, though single readings can be large; an effect the other way counts as inactive or inconclusive.
SMILES,Sfp PPTase inh,rTrxR1 inhibitor,PLK1 PBD block,mIDH1 inhibitor,VDR inh,TrxR1 substrate,VDR inh confirm,VDR FP fluor,VDR bla,VDR cytotox,others
CSc1ccc(CNC(=O)C2CCC(=O)N(CCc3ccc(Cl)cc3)C2)cc1 (stereo not drawn),nt,nt,-3%,0%,nt,nt,nt,nt,nt,nt,
CC(=O)C(=O)O,-13%,nt,nt,nt,-1%,nt,nt,nt,nt,nt,
CNc1ccc(Br)cc(C(=O)/C=C/c2ccc(Cl)cc2Cl)c1=O,14µM*,-68%,?,1%,?,-2%[57.1 µM],3.5*,?,?,10%,
COc1ccccc1C(=O)NCCn1cc(SCC(=O)Nc2ccccc2F)c2ccccc21,nt,9%,nt,-12%,-2%,-7%,nt,nt,nt,nt,
CC(C)Oc1ccc(C(=O)/C=C2/C(=O)Nc3ccccc32)cc1,-21%,1%,?,-3%,28µM*,1%,15*,10µM*,-10%,?,
O=C(COc1ccc(Cl)cc1)Nc1sc2c(c1C(=O)Nc1cccc(Cl)c1)CCCC2,nt,-19%,nt,4%,?,0%,7.9*,7.9µM*,-7%,-4%,
O=C(CSc1ccc([N+](=O)[O-])cc1)Nc1cccc(S(=O)(=O)Nc2ccccc2F)c1,45µM*,-8%,9.5µM*,-7%,79µM*,-6%,19*,22µM*,21%,-9%,
CN1CCN(CCCN2c3ccccc3Sc3ccc(C(F)(F)F)cc32)CC1,?,?,-5%,8%,?,-7%,nt,nt,nt,nt,USP1 UbRho=?
CN(c1ccccc1)S(=O)(=O)c1ccc(NC(=O)c2nc(S(C)(=O)=O)ncc2Cl)cc1,28µM*,0.79µM*,17µM*,3%,20µM*,0%,3.8*,3.5µM*,3.7µM*,8.2µM*,
CCN(CC)c1ccc(NC(=O)COc2ccccc2C#N)cc1S(=O)(=O)Nc1ccccc1OC,?,-8%[57.1 µM],5.3µM*,3%,79µM*,2%[57.1 µM],9.5*,?,0%,17%,
Cc1c(C)c2ccc(OCC(=O)NCCN3CCOCC3)c(C)c2oc1=O,1%,13%,-7%,-2%,12%,66%,nt,nt,nt,nt,
Cc1nn(C(C)C(=O)N/N=C/c2ccc(N(C)C)cc2)c(C)c1[N+](=O)[O-] (stereo not drawn),-12%,9%[57.1 µM],-2%,6%,-4%,-20%[57.1 µM],nt,nt,nt,nt,
O=C(CCn1c2c(c3ccccc31)CCCC2)NNC(=O)c1ccc([N+](=O)[O-])cc1,-10%,9%[57.1 µM],-1%,8%,-5%,-3%,nt,nt,nt,nt,
CC1(C)CC(=O)C(C(c2ccc(Br)cc2)C2C(=O)CC(C)(C)CC2=O)C(=O)C1,3%,7.9µM*,19µM*,0%,25µM*,10%,30*,18µM*,24%,9%,
COc1ccc(-c2cc3c(=O)n(CC(=O)Nc4cc(F)ccc4F)ccn3n2)cc1OC,nt,18%[57.1 µM],nt,nt,16%,5%[57.1 µM],nt,nt,nt,nt,
O=C(/C=C/c1cccc([N+](=O)[O-])c1)c1ccc2c(c1)OCCO2,-7%,-18%,-24%,8%,?,0%,13*,13µM*,?,?,
Cn1c(NCCc2ccccc2)cc(=O)n(C)c1=O,-7%,6%,0%,1%,-3%,4%,nt,nt,nt,nt,
N#CCCN(Cc1ccccc1)C(C(=O)NC1CCCCC1)c1cc2ccccc2o1 (stereo not drawn),nt,nt,-1%,nt,nt,nt,nt,nt,nt,nt,
CC1CN(C(=O)CCC(=O)NCc2cccs2)c2ccccc2O1 (stereo not drawn),nt,16%,nt,-8%,-8%,3%,nt,nt,nt,nt,
Cc1ccccc1OCc1nc2ccc(S(=O)(=O)N3CCOCC3)cc2[nH]1,40µM*,-8%[57.1 µM],9.5µM*,4%,40µM*,5%[57.1 µM],21*,?,21%,38%,
COc1cccc(NC(=O)c2nc(SC)ncc2Cl)c1,14%,?,-4%,5%,2%,6%[57.1 µM],nt,nt,nt,nt,
Cc1sc2ncn(CC(=O)Nc3cccc(C(F)(F)F)c3)c(=O)c2c1S(=O)(=O)N1CCC(C)CC1,nt,22%,nt,3%,-6%,4%[2.29 µM],nt,nt,nt,nt,
CC(=O)Nc1sc(N/N=C\c2ccccc2)nc1-c1cccs1,50µM*,24%[57.1 µM],?,3%,32µM*,-19%[57.1 µM],3.4*,?,-2%,-10%,
O=C(O)CSc1ncnc2c1oc1ccccc12,14%,-22%,-5%,2%,3%,-3%,nt,nt,nt,nt,
NC(=O)c1ccc(-n2c(CCC(=O)O)ccc2-c2cccs2)cc1,-15%,-26%[57.1 µM],-13%,0%,-19%,-3%[57.1 µM],nt,nt,nt,nt,
CN(C)S(=O)(=O)c1ccc2c(c1)/C(=C/c1cc3c([nH]1)CCCC3)C(=O)N2,nt,?,3%,-15%,-19%,10%[57.1 µM],nt,nt,nt,nt,USP1 UbRho=47µM*
CCc1ccc(/C=C/C(=O)c2ccc(S(=O)(=O)N(C)C)cc2)cc1,-27%,-11%,-9%,5%,?,2%,?,6.3µM*,33%,?,
